# Experimental data published in PubChem BioAssay AID1865 (National Center for Advancing Translational Sciences (NCATS), 2009).
# The whole screen tested about 280,000 compounds, of which about 540 (0.19%) were called active. Another 2% or so got no clear call; they are omitted. For the sample, actives were picked, then their nearest neighbours and some compounds at random. A number with no mark means an inactive call. The call rests on the fitted dose curve; in most records, active means well fitted activation curve with a large enough effect; inconclusive means small, poorly fitted or top-dose-only effect; inactive means flat fitted curve, though single readings scatter.
# Assay: Quantitative High-Throughput Screen for Regulators of Epigenetic Control; further: nearly all actives have a fitted effect of over 60% in size; on GFP activation: % of control where 0% means no effect
# Details: murine LDR cells, GFP reporter derepression, 30 h; series mostly up to 53.9 µM; GFP activation: at the top concentration
# Outline: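 Murine LDR cells carrying a silenced, genomically integrated CMV-driven GFP reporter were exposed to compound for 30 hours at 37 C. After PBS washes, GFP-positive cells (20–120 um objects) were counted by laser-scanning microplate cytometry.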
# Potency means the concentration at half of the fitted maximal effect.
Structure (SMILES),GFP activation,Potency
COc1cc(OC)cc(C(=O)Nc2ccc3nc(Nc4cccc(C(F)(F)F)c4)cc(C)c3c2)c1,-1.23%,–
COc1cccc(CNCc2c(C(=O)O)n(Cc3ccc(C)cc3)c3cc(C)ccc23)c1OC,2.35%,–
CCOc1cc(-c2nnc(SCC(=O)NC3CCCC3)nc2-c2ccc(OC)c(OCC)c2)ccc1OC,0.833%,–
COc1cc(CN(C(=O)c2ccccc2Br)c2ccccn2)cc(OC)c1OC,0.833%,–
COc1ccc(Cn2c(=O)c3oc4ccccc4c3n(CC(=O)Nc3ccc(F)cc3F)c2=O)cc1,–,11.2 µM (active)
COc1cccc(CNC(=O)C(=O)NCC(c2cccs2)S(=O)(=O)c2ccccc2)c1 (centres undefined),4.17%,–
Cc1cc2oc(C(=O)N(Cc3ccc(Cl)cc3)Cc3ccco3)c(C)c2cc1Cl,-1.85%,–
CC(=O)c1ccc(NC(c2ccc(F)cc2)c2nnc(-c3ccccc3)o2)cc1 (centres undefined),1.06%,–
CCN1/C(=C\c2ccc3ccccc3[n+]2CC)Sc2cc(C)ccc21,–,0.562 µM (active)
CC(C)(C)c1ccc(C(=O)Nc2ccc3c(c2)CCCN3C(=O)c2cccs2)cc1,-1.49%,–
Cc1ccccc1-n1nnc2c(=O)oc3ccccc3c21,–,15.8 µM (active)
CCOC(=O)c1c(S(=O)(=O)NCC(=O)Nc2ccc(Cl)c(C(F)(F)F)c2)c(C)n(C)c1C,-1.3%,–
CCOC(=O)c1c(C)oc2ccc(N(C(=O)c3ccncc3)S(=O)(=O)c3ccc(CC)cc3)cc12,0%,–
CC(C)(C)c1ccc(C(=O)N2CCC(c3nc(-c4ccc(S(=O)(=O)N5CCCC5)cc4)no3)CC2)cc1,1.37%,–
CCOC(=O)c1c(C)nc2c(c1C)c(=O)oc1ccccc12,-1.99%,–
COc1ccc(NC(=O)CCNS(=O)(=O)c2ccc3c(c2)CCCC(=O)N3)cc1Cl,-1.27%,–
CC(C)c1ccc(NC(=O)CN(C)S(=O)(=O)c2ccc3c(c2)c(=O)n(C)c(=O)n3C)cc1,-1.11%,–
CCN1CCN(CCNC(=O)c2ccc(/C=C3/Sc4ccccc4N(Cc4cccc(C)c4)C3=O)cc2)CC1,4.88%,–
Cc1ccc(-n2c3nc(=O)[nH]c(=O)c-3cc3c(Cl)cccc32)cc1,0.833%,–
COc1ccc(C(=O)Nc2cccc(C(=O)OCc3cc(=O)n4c5c(sc4n3)CCCC5)c2)cc1,3.53%,–
COc1cc(NC(=O)Cn2nc(-c3ccc(C)c(C)c3)ccc2=O)cc(OC)c1,0%,–
Nc1ccc2c3c(cccc13)C(=O)NC2=O,–,17.8 µM (active)
O=C(Nc1c(-c2ccc(F)cc2)nc2ccccn12)c1cccc(F)c1,0.225%,–
COc1cccc(C(=O)c2sc3nc(-c4ccccc4)cc(C(F)(F)F)c3c2N)c1,–,1.58 µM (active)
Cc1ccc(NC(=O)c2ccc(CN3CC(=O)N4CCCCC4C3=O)cc2)c(Cl)c1 (centres undefined),-1.23%,–

Structure (SMILES),GFP activation,Potency
COc1ccc(CCNC(=O)c2cn(C)c3ccc(S(=O)(=O)N(C)C4CCCCC4)cc3c2=O)cc1OC,1.22%,–
Cc1ccccc1C(=O)Nc1sc2c(c1C(=O)N1CCC(C)CC1)CCCC2,4.81%,–
O=C(NCc1ccccc1Cl)c1cccn1-c1nnc(N2CCCCC2)s1,0.374%,–
CC1=C(C(=O)N2CCN(c3cccc(C(F)(F)F)c3)CC2)C2(CCCCC2)OC1=O,0%,–
Cc1cccc2c1-c1sc(C(=O)Nc3ccc(F)cc3F)cc1CO2,0%,–
Cc1noc2ncnc(NCc3ccccc3Cl)c12,0%,–
COc1ccc(-c2cn3nc(N4CCCC(C(=O)NCCCOC(C)C)C4)sc3n2)cc1 (centres undefined),1.23%,–
O=C(Nc1ccncc1)c1cc(-c2ccccn2)nc2ccc(Br)cc12,1.14%,–
CCn1c(/C=C/c2ccc([N+](=O)[O-])o2)nc2ccccc2c1=O,–,3.55 µM (active)
COc1ccc(CNc2nc(-c3ccc(Cl)cc3)nn2S(=O)(=O)c2ccc(C)cc2)cc1,2.76%,–
CC(=O)Nc1cccc(Oc2cc(C#N)c(C#N)cc2N2CCOCC2)c1,-1.01%,–
CCOC(=O)C1CCCN(S(=O)(=O)c2cc(-c3cc(C)no3)ccc2OC)C1 (centres undefined),-1.08%,–
O=C(NC1CCN(Cc2ccccc2)CC1)c1ccc(Cn2c(=O)c3ccccc3n(Cc3cccc(F)c3)c2=O)cc1,-0.885%,–
CC(C)c1ccc(S(=O)(=O)Nc2ccc(O)c(Sc3nc4ccccc4s3)c2)cc1,-3.44%,–
CN(C)S(=O)(=O)c1cccc(NC(=S)N/N=C/C(=O)c2ccccc2)c1,0%,–
O=C(CSc1ncc(S(=O)(=O)c2ccc(Br)cc2)c(=O)[nH]1)Nc1ccc2c(c1)OCCO2,0%,–
Cc1ccc2c(N)c(C(=O)c3ccccc3)sc2n1,0.0852%,–
CCCCn1c(=O)c2oc3ccccc3c2n(CC(=O)Nc2ccccc2OC)c1=O,2.82%,–
COc1ccc(CCNc2ncnc3c2cnn3-c2ccc(C)cc2)cc1,1.31%,–
CCS(=O)(=O)c1ncc(N(Cc2ccc(F)cc2)Cc2ccco2)c(C(=O)Nc2cc(C)ccc2C)n1,-2.39%,–
CS(=O)(=O)c1sc2nc(-c3ccccc3)cc(-c3ccccc3)c2c1N,1.45%,–
O=C(CSc1oc(-c2ccco2)nc1S(=O)(=O)c1ccc(Cl)cc1)c1ccccc1,-0.982%,–
CCc1cc2c(cc(C(=O)OC)n2Cc2nc(-c3ccc(C)cc3)oc2C)s1,2.7%,–
Cc1nc2sc(C(=O)c3ccccc3)c(N)c2c2c1CCCC2,0%,–
COc1ccccc1CN1CCC(CNC(=O)c2cnn(-c3ccccc3Cl)c2C2CCN(C(=O)OC(C)(C)C)CC2)CC1,-1.27%,–

Structure (SMILES),GFP activation,Potency
Cc1ccc(Nc2c(-c3ccc(N(C)C)cc3)nc3nc[nH]n23)cc1,-0.937%,–
O=C(CSc1oc(-c2ccco2)nc1S(=O)(=O)c1ccccc1)c1ccc(Cl)cc1,-0.954%,–
COc1ccc(Cc2nc3ccc(C(=O)NCc4ccc(OC)cc4OC)cc3o2)cc1,-1.69%,–
O=c1nc2s/c(=C\c3ccco3)c(=O)n2nc1Cc1ccccc1,-0.952%,–
Cc1cccc(C)c1-n1ncc(C(=O)NCCCN2CCCCC2)c1C1CCN(C(=O)OC(C)(C)C)CC1,0%,–
Cc1cc(Nc2cccc(C(F)(F)F)c2)nc2ccc(NC(=O)c3ccc(=O)[nH]c3)cc12,-0.401%,–
Cc1nn(C(C)C(=O)NCCc2ccccc2)c(=O)c2c1sc1ccccc12 (centres undefined),13.4%,–
Cc1cccc(NC(=O)CSc2nnc(CNC(=O)c3cccc(C)c3)n2-c2ccccc2)c1,0%,–
Cc1ccc(S(=O)(=O)N(CC(=O)Nc2ccc(Cl)cc2Cl)c2ccccc2C)cc1,1.91%,–
Cc1ccc(-c2cnc(NCc3ccc(C(C)C)cc3)n2C)cc1,-0.242%,–
CCOc1ccccc1C(=O)Nc1ccc2c(c1)N(C)C(=O)c1ccccc1S2,9.09%,–
CC(C)(C)c1ccc(C(=O)NCC(c2ccc(Cl)cc2)N2CCOCC2)cc1 (centres undefined),1.61%,–
CCCCNc1ccc(-c2nc(-c3ccncc3)no2)cc1[N+](=O)[O-],-2.85%,–
COc1ccc(C2C(=O)N(C3CCCCCC3)CC(=O)N2CCc2ccc(Cl)cc2)cc1OC (centres undefined),0.873%,–
CCN1C(=O)c2cccc3c(N)ccc1c23,0.901%,–
Cc1oc(C)c2c(=O)cc(-c3ccc4c(c3)OCO4)cc(OC(=O)c3ccc(Cl)cc3)c12,1.85%,–
COc1ccc(C(=O)CSc2nc(C)cc(C)n2)cc1[N+](=O)[O-],1.6%,–
CN(c1ccccc1)c1ccc(/C=c2\s/c(=C(/C#N)C(=O)C(C)(C)C)n(Cc3ccco3)c2=O)cc1,–,6.31 µM (active)
Cn1c(C(=O)Nc2cccc(C(F)(F)F)c2)cc2c(=O)n3ccccc3nc21,2.82%,–
Cc1oc(-c2ccccc2F)nc1CN1CCC(C(=O)NCCc2ccc(Cl)cc2)CC1,-1.11%,–
COc1ccc(CCN2C(=O)c3oc4cc(C)cc(C)c4c(=O)c3C2c2ccccc2F)cc1OC (centres undefined),-0.667%,–
Cc1ccc(/C=N/NC(=S)Nc2cccc(S(=O)(=O)N(C)C)c2)o1,–,3.98 µM (active)
Cc1cccc(N2CCN(c3c(CN4CCCC4)c(=O)oc4ccccc34)CC2)c1C,-0.594%,–
CC1=NN(Cc2ccccc2)C(=O)/C1=C/c1ccc(N(C)C)cc1,-0.855%,–
CCCCCCc1cc2cc(-c3nnc(-c4ccccc4)o3)c(=O)oc2cc1O,–,1.78 µM (active)

Structure (SMILES),GFP activation,Potency
CCN1CCN(c2ncnc3c2cnn3-c2ccc(C)c(C)c2)CC1,0%,–
CCOC(=O)C(=Cc1ccccc1OC)C(=O)OCC,–,22.4 µM (active)
COc1ccc(NC(=O)c2ccc3nc(CCc4ccccc4)oc3c2)c(OC)c1,1.69%,–
CN1CCN(c2oc(-c3ccc(COc4ccc(Cl)cc4)o3)nc2C#N)CC1,0%,–
N#Cc1c(-c2ccc(F)cc2)cc(C2CC2)nc1SCC(=O)c1cccs1,–,10 µM (active)
CCOC(=O)CC1C(=O)NCCN1c1nc2c(C)cccn2c(=O)c1/C=C1\SC(=S)N(C(C)CC)C1=O (centres undefined),–,7.08 µM (active)
N#Cc1ccccc1Cn1cnc2nc3c(cc2c1=O)CCCC3,0%,–
Clc1cccc(N=C2NN=C(c3ccc4c(c3)OCCO4)CS2)c1,-7.25%,–
Cc1nn(C(C)C(=O)Nc2ccc(C(C)C)cc2)c(=O)c2c1sc1ccccc12 (centres undefined),1.04%,–
Cc1ccc(NC(=O)Cc2ccc(NC(=O)N3CCCCc4ccccc43)cc2)cc1,0.833%,–
CN(C)CCCn1c(-c2ccc(Cl)cc2)csc1=Nc1ccccc1,2.14%,–
Cc1ccc(NC(=O)Cn2c(=O)n(-c3ccccc3)c(=O)c3c4c(sc32)CCCC4)cc1,-1.77%,–
Cc1ccc2nc(/C(C#N)=C/c3ccc(-c4ccc(C(=O)OC(C)C)cc4)o3)[nH]c2c1,–,1.41 µM (active)
COc1ccc(-c2onc(C)c2C)cc1S(=O)(=O)NCCc1ccccc1,-4.71%,–
OCc1cnc(SCc2ccc(F)cc2)n1Cc1ccc(F)cc1,0.584%,–
CCOCCCNC(=O)c1c(NC(=O)Cc2coc3c(C)c(C)ccc23)sc2c1CCC2,-1.02%,–
CCOc1cc(C(=O)NCCc2csc3nc(-c4ccc(C)cc4)nn23)cc(OCC)c1OCC,-1.23%,–
Cc1cccc(CCNC(=O)c2ccc3c(c2)nc2n3CCC(C)C2)c1 (centres undefined),12.7%,–
CCOc1ccccc1C(=O)Nc1ccc(S(=O)(=O)N2CCCCC2c2cccnc2)cc1 (centres undefined),2.78%,–
CN(C)c1nc(=Nc2cccc(Cl)c2)ss1,–,1.12 µM (active)
Cc1cc(C(=O)Nc2cccc(C(F)(F)F)c2)c2c(C)nn(-c3cccc(F)c3)c2n1,-1.27%,–
O=S(=O)(NCC(c1ccccc1)N1CCc2ccccc21)c1ccccc1 (centres undefined),-4.06%,–
CC(=O)Nc1ccc(/C=N/NC(=O)c2cccs2)cc1,1.14%,–
COCCCNC(=O)c1ccc(NC(=O)c2nsc3ccccc23)cc1,2.2%,–
